In test [1] the test system is TRPC4 beta (transient receptor potential cation channel C4), mouse. The test is described as follows: activators of mouse TRPC4 channel, confirmation, cell-based, Fluo4 calcium, HEK293 TRPC4beta/mu-opioid, duplicates, 10 µM (AID 2426;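 active means fluorescence ratio normalized to control raised more than 50% in primary screen plus both repeat runs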;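 on activation: percent rise of integrated ratio over buffer wells lacking compound which define 0%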). The note with it: Fluo4 calcium fluorescence, at 10 µM; active compounds read high.
The subject of test [2] is transient receptor potential cation channel C4 beta (TRPC4), mouse. The test is described as follows: activators of mouse TRPC4 channel, confirmation, cell-based, second round, Fluo4, HEK293 TRPC4beta/mu-opioid, 1 µM (AID 2461;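 active means primary screen active and over 50% activation in each of two duplicate runs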;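 on activation: 0% = wells without test compound as baseline of integrated fluorescence ratio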). The note with it: Fluo4 calcium fluorescence, at 1 µM; active compounds read high.
In test [3] the test system is TRPC4 (transient receptor potential cation channel C4 beta), mouse. Nature of the test: positive allosteric modulators of mouse TRPC4, confirmation, cell-based, second round, Fluo-4, HEK293 TRPC4beta/mu-opioid, 1 µM (AID 2554;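 active means primary screen hit whose fluorescence ratio, in both repeats, exceeds the weak agonist control mean by 3 SD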). To be noted: DAMGO EC20, Fluo-4 calcium flux, at 1 µM; active compounds read high. Background: Calcium flux is commonly read through the fluorescence of an indicator in the cells.

The subject of test [4] is TRPC4 beta (transient receptor potential cation channel C4), mouse. The test is described as follows: positive allosteric modulators of mouse TRPC4, confirmation, cell-based, Fluo-4, HEK293 TRPC4beta/mu-opioid (AID 2555;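 active means primary screen hit whose calcium fluorescence ratio, in both repeats, exceeds the weak agonist control mean by 3 SD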). The note with it: DAMGO EC20, Fluo-4 calcium flux, at 10 µM; active compounds read high.
Test [5] addresses Short transient receptor potential channel 4 (Mus musculus) (UniProt Q9QUQ5). The test is described as follows: inhibitors of mouse TRPC4 channel, confirmation, cell-based, Fluo4, HEK293 TRPC4beta/mu-opioid (AID 2636;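 active means calcium signal cut by more than 3 SD below the full-agonist control yet still positive, in both repeats and the earlier primary screen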). The note with it: DAMGO, Fluo4 calcium flux, at 10 µM; active compounds read high.
Test [6] has the same target. Nature of the test: inhibitors of mouse TRPC4 channel, confirmation, cell-based, second round, Fluo4, HEK293 TRPC4beta/mu-opioid, 1 µM (AID 2637;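 active means calcium signal ratio cut to more than 3 SD under the fully stimulated control mean yet still positive, in both repeats and the primary screen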). The note with it: Fluo4 calcium flux, DAMGO, at 1 µM; active compounds read high.
The target is the same in test [7]. The test is described as follows: mouse TRPC4 channel activators, dose response, cell-based, HEK293 TRPC4/mu-opioid, Fluo-4 calcium (AID 434937;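 active means primary screen activator hit with a dose response curve and TRPC4 channel activation at any tested dose; inactive means no activation, no dose response, or not a primary hit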).
Test [8] shares this target. Nature of the test: TRPC4 positive allosteric modulators, dose response, cell-based, HEK293 TRPC4/mu-opioid, Fluo-4 calcium, EC20 DAMGO (AID 434941;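 active means earlier screen potentiator hit that boosts the TRPC4 ion channel at some dose, with a dose response; inactive means no potentiation, no dose response, or not a prior hit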;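 further: calcium entry triggered by an EC20 dose of DAMGO at the co-expressed mu-opioid receptor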).
Test [9] has as its target Short transient receptor potential channel 6 (Mus musculus) (UniProt Q61143). Nature of the test: inhibition of mouse TRPC6 channel, confirmation, selectivity assay for TRPC4 inhibitor project, cell-based, HEK293, membrane potential dye, duplicate (AID 434948;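 active means active in primary screen and both duplicates, each dropping signal beyond three positive-control SD with fluorescence still positive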). The note with it: HEK293 TRPC6, membrane potential dye fluorescence, at 10 µM, stimulated with maximal-effect acetylcholine; active compounds read high.

The target is the same in test [10]. The test is described as follows: activation of mouse TRPC6 channel, confirmation, selectivity assay for TRPC4 activator project, cell-based, HEK293, membrane potential dye, duplicate (AID 434950;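 active means membrane potential signal rise above negative control mean plus 3 SD in both duplicates, also active in the earlier TRPC4 screen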;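 on activation: 0% = buffer only wells and 100% = acetylcholine maximal-effect wells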). The note with it: HEK293 TRPC6, membrane potential fluorescence, at 10 µM; active compounds read high.
Test [11] shares this target. The test is described as follows: TRPC6 potentiation by TRPC4 potentiator hits, confirmation, selectivity assay for TRPC4 potentiator project, HEK293 cells, membrane potential dye, duplicate (AID 434952;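 active means compound raising the membrane signal above positive-control mean plus 3 SD in both repeats, and a primary screen hit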). The note with it: HEK293 TRPC6, membrane potential dye fluorescence, at 10 µM, maximal acetylcholine added after compound; active compounds read high.
The target of test [12] is Short transient receptor potential channel 4 (Mus musculus) (UniProt Q9QUQ5). Nature of the test: calcium flux activators in TRPC4/5HT1a cells, counter-screen for TRPC4 activator project, cell-based, second counter screen, HEK293 TRPC4/5HT1a, Fluo-4 (AID 434977;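 active means calcium signal rise above buffer-control mean plus 5 SD in both duplicates, and also a hit in the primary screen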;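 on activation: plate controls were assay buffer for no effect and maximal serotonin response for full effect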). To be noted: Fluo-4 calcium flux, at 10 µM; active compounds read high.
Test [13] in a line: calcium flux inhibitors in TRPC4/5HT1a cells, confirmation, counter-screen for TRPC4 inhibitor project, cell-based, second counter screen, HEK293 TRPC4/5HT1a, Fluo-4 (AID 434978;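 active means primary screen active whose calcium signal fell more than 3 SD beyond the full-serotonin control mean in both duplicate plates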;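 on outcome: serotonin given first at submaximal then at maximal dose after compound preincubation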). The note with it: Fluo-4 calcium flux, at 10 µM, serotonin added to trigger calcium flux; active compounds read high.
Test [14] deals with TRPC4 (mouse), co-expressed with 5HT1a in HEK293. Nature of the test: calcium flux potentiators in TRPC4/5HT1a cells, confirmation, counter-screen for TRPC4 potentiator project, cell-based, second counter screen, HEK293 TRPC4/5HT1a, Fluo-4 (AID 434979). To be noted: Fluo-4 calcium flux, at 10 µM, serotonin added at its EC20 dose; active compounds read high.
A short description of test [15]: calcium flux activation in mu-opioid HEK293 cells, confirmation, counter-screen for TRPC4 activator project, cell-based, HEK293 mu-opioid receptor line (AID 449723;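 active means hit in primary screen, with calcium signal over 5 SD above buffer well mean in both duplicates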;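 further: counter screen cells carry the mu-opioid receptor alone and lack TRPC4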). The note with it: Fluo-4 calcium fluorescence, at 10 µM; active compounds read high.
Test [16] is described as follows: calcium flux enhancement in mu-opioid HEK293 cells, confirmation, counter-screen for TRPC4 allosteric potentiator project, cell-based, HEK293 mu-opioid receptor line (AID 449724;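 active means calcium signal rise more than 3 SD above the low-dose agonist control mean, in both duplicate plates and the primary screen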;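 further: HEK293 cells carrying mu-opioid receptor only with no TRPC4 channel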). To be noted: Fluo-4 calcium flux, at 10 µM, compound added before EC20 DAMGO stimulus; active compounds read high.
A short description of test [17]: thallium flux activation in parental CHO cells, counter-screen for KCNQ1 potentiator project (AID 493006;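 active means duplicate-averaged activation above buffer control mean plus 5 SD of those controls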). The note with it: parental CHO-K1 cells, FluxOR thallium flux, at 10 µM; active compounds read high. A general note: A counterscreen serves to expose hits that act by an unwanted route or on another target.
The target in test [18] is Potassium voltage-gated channel subfamily KQT member 1 (Homo sapiens) (UniProt P51787). Nature of the test: KCNQ1 potassium channel potentiators, confirmation, FluxOR thallium flux, CHO cells, duplicates (AID 493007;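 active means potentiation averaged over duplicate wells exceeding buffer-only control mean by more than 3 SD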;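 further: cells depolarized by a potassium plus thallium sulfate stimulus after compound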). To be noted: KCNQ1 cell line, FluxOR thallium flux fluorescence, at 10 µM; active compounds read high, % of reference activator effect, buffer zero.
Test [19] addresses Potassium voltage-gated channel subfamily KQT member 2 (Rattus norvegicus) (UniProt O88943). Nature of the test: rat KCNQ2 channel potentiation, selectivity assay for KCNQ1 potentiator project, KCNQ2-CHO-K1 cells (AID 493009;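 active means mean duplicate potentiation above the buffer control mean plus 5 SD of buffer wells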;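 further: assay conditions were tuned for KCNQ1 rather than KCNQ2 modulators; signal is max minus min fluorescence divided by baseline after thallium stimulus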). The note with it: FluxOR thallium flux fluorescence, at 10 µM; active compounds read high, scaled: buffer 0, activator control 100.
In test [20] the target is Short transient receptor potential channel 4 (Mus musculus) (UniProt Q9QUQ5). Nature of the test: mouse TRPC4 channel inhibitors, dose response, cell-based, HEK293 TRPC4/mu-opioid, Fluo-4 calcium (AID 434942;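 active means primary screen inhibitor hit that blocks the TRPC4 channel at some tested dose, yielding a dose curve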).

For some assays here: Entries with a potency or affinity are not part of this list. Active and inactive are the calls of the source.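 How the source made its calls, unless noted: active means signal rise over 3 SD above mean of control wells given weak agonist, in both repeats and first screen; inactive means the rest.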

Short transient receptor potential channel 6 (Mus musculus), sequence (Q61143 whole entry, looked up): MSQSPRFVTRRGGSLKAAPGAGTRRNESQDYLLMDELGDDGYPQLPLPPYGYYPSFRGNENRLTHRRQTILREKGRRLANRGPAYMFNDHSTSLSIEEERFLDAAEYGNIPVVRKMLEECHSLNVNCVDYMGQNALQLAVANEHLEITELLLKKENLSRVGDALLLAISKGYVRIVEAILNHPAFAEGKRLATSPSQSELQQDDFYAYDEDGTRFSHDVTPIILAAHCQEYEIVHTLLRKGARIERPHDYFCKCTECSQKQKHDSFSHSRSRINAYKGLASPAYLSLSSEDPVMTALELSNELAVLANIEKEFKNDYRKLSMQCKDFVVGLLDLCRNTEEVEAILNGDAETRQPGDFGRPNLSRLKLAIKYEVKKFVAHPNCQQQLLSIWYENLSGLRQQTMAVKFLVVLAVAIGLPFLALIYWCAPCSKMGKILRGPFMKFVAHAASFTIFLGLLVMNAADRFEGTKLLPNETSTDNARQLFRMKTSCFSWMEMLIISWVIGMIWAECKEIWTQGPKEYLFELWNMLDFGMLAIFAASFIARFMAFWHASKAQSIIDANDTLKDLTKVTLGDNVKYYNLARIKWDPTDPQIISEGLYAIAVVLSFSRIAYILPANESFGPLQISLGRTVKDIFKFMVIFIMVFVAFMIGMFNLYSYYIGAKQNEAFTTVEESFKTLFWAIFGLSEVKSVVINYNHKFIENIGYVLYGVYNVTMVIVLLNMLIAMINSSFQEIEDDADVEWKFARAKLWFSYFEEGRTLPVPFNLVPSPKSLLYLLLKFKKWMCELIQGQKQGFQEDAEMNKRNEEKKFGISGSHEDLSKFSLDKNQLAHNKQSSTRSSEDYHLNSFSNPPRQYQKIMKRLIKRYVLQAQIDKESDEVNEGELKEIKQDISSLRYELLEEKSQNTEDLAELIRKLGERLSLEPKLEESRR
Short transient receptor potential channel 4 (Mus musculus), sequence (Q9QUQ5 whole entry, looked up): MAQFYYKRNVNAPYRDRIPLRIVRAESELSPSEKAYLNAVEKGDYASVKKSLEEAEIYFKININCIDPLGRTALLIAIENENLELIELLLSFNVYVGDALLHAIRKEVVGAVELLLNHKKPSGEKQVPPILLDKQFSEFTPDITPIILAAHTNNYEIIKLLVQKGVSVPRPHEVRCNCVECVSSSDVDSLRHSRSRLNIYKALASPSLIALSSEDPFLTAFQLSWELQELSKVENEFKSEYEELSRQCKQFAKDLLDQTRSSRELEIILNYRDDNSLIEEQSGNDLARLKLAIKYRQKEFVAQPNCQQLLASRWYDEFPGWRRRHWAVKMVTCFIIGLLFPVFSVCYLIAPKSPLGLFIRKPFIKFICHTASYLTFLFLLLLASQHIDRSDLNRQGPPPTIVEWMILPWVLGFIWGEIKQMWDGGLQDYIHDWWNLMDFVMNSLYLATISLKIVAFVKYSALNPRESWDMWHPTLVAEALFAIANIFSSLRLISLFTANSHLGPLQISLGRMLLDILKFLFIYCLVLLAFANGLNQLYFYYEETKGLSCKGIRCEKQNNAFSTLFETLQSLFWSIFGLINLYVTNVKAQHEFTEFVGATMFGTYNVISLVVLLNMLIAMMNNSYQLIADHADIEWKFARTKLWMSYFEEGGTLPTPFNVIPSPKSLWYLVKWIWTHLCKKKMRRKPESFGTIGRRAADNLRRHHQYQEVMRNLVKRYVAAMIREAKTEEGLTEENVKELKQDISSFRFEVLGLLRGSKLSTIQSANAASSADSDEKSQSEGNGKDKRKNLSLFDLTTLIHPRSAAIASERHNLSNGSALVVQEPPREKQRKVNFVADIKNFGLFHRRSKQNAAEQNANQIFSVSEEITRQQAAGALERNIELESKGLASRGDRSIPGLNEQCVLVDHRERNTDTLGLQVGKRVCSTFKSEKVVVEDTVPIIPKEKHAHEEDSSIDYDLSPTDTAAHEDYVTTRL
Potassium voltage-gated channel subfamily KQT member 2 (Rattus norvegicus), sequence (O88943 whole entry, looked up): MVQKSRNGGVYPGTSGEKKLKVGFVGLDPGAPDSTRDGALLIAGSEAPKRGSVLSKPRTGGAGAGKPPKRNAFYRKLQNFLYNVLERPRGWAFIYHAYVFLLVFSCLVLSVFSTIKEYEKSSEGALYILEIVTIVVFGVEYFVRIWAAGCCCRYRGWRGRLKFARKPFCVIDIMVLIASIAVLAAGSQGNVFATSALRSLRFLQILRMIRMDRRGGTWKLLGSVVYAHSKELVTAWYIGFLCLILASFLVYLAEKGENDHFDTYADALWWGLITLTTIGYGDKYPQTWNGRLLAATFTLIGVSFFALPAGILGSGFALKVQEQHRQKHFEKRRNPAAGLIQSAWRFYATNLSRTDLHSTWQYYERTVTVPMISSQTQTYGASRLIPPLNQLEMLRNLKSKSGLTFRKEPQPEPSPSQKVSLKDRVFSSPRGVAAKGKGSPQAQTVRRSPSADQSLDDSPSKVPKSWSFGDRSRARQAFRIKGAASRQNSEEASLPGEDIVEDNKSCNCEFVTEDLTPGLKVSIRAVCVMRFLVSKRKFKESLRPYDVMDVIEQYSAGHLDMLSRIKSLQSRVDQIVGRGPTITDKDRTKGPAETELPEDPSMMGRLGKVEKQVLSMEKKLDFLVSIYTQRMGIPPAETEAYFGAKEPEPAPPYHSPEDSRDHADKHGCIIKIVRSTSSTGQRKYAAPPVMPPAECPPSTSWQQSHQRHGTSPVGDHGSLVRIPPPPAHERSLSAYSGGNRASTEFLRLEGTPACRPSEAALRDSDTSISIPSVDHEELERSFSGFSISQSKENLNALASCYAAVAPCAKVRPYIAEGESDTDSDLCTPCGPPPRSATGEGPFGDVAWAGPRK
Potassium voltage-gated channel subfamily KQT member 1 (Homo sapiens), sequence (P51787 whole entry, looked up): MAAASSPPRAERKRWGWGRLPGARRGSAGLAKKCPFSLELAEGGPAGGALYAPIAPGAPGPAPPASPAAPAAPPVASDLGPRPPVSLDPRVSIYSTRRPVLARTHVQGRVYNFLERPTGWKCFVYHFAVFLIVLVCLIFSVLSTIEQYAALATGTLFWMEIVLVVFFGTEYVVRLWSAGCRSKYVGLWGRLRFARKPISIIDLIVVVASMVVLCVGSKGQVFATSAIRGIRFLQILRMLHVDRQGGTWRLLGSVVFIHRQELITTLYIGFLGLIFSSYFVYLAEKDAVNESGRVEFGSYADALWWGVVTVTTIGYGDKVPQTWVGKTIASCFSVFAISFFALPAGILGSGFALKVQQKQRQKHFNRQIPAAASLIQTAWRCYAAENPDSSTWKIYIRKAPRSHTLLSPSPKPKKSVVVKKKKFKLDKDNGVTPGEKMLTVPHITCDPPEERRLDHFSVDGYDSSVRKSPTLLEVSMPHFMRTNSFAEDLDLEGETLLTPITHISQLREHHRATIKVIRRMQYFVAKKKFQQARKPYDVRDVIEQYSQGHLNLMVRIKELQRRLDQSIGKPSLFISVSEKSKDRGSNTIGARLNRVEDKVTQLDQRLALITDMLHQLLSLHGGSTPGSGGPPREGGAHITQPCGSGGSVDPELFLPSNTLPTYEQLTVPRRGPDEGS

In the case of `Brc1ccccc1CN1CCN(Cc2c[nH]c3ccccc23)CC1`, the outcome in [1], in test [2], in test [3], in [4], in test [6] and in test [7] was inactive. Further, the outcome in test [8], in test [10], in test [11], in [12], in test [14] and in test [15] was inactive. Also, the outcome in test [16], in test [17], in test [18] and in test [19] was inactive. For the same molecule, the values for the inhibition in test [5], in test [9] and in test [13] were 78% (active), 55.5% (active) and 41.8% (active), respectively.

In the case of `CCCCN(C)CCNC(=O)c1cc2c(-c3cccc(OC)c3)nn(C)c2s1`, the result in [1], in test [2], in test [3], in test [4], in test [5] and in [6] was inactive. For the same molecule, the result in test [7], in [20], in test [9], in test [10], in test [11] and in test [12] was inactive. The result in [13], in [15] and in test [16] was inactive. Also, the potentiation in test [14] was 39.5% (active).

For `O=C(NCc1ccccc1)C1=C[C@H](c2ccc(Br)cc2)C[C@H](OCc2ccc(CO)cc2)O1`, the outcome in test [1], in test [2], in test [3], in test [5], in test [6] and in test [7] was inactive. Moreover, the result in test [20], in test [9], in [10], in test [11], in test [12] and in test [13] was inactive. Moreover, the result in [15] and in test [16] was inactive. Besides, the values for the potentiation in test [4] and in test [14] were 35% (active) and 97.6% (active), respectively.

With `c1ccc(-c2nc(N3CCNCC3)nc3ccccc23)cc1`, the outcome in test [1], in test [2], in [4], in test [5], in test [6] and in test [7] was inactive. Also, the outcome in [20], in test [9], in [10], in test [11], in test [12] and in [13] was inactive. The outcome in [14], in [15] and in test [16] was inactive. Further, in [3], the potentiation is 19% (active).

With `CC1=C(C(=O)NCc2ccccc2)C(c2cc(Br)cc(Br)c2OC(C)C)NC(=O)N1` (stereo unspecified), the result in [1], in test [2], in test [3], in test [5], in [6] and in test [7] was inactive. The result in test [20], in [9], in test [10], in test [11], in test [12] and in [13] was inactive. Besides, the result in test [15] and in test [16] was inactive. In addition, the values for the potentiation in test [4] and in [14] were 28% (active) and 11.7% (active), respectively.

For `CNCCOc1ccc(Cl)c(Cl)c1`, the activation in test [1] was 81% (active); in test [2], 54% (active); in [10] it was 39.5% (active); in test [12], 24.9% (active). Further, the values for the potentiation in test [3], in test [4] and in test [14] were 44% (active), 23% (active) and 24% (active), respectively. The outcome in test [5], in [6], in test [8], in test [20], in [9] and in test [11] was inactive. In addition, the outcome in test [13], in test [15] and in [16] was inactive.

Consider `O=C(O)CCNc1nc(-c2ccccc2)c2cc(Br)ccc2n1`, for which the result in [1], in test [2], in test [4], in test [5], in test [6] and in test [7] was inactive. Also, the result in test [20], in [9], in test [10], in test [11], in test [12] and in [13] was inactive. Further, the outcome in test [15] and in [16] was inactive. For the same molecule, the potentiation is 11% (active) in test [3] and 24.1% (active) in [14].

In the case of `CN(C)CCOc1cc(Cl)cc(Cl)c1`, the result in [1], in test [2], in test [3], in [4], in [5] and in [6] was inactive. The result in test [7], in test [20], in test [9], in test [10], in test [11] and in test [12] was inactive. The outcome in test [13], in test [15] and in test [16] was inactive. For the same molecule, the potentiation in test [14] is 10.7% (active).

The record behind these values is PubChem BioAssay.
